In PubChem BioAssay (NCATS):
Records with an inconclusive call do not appear. Unmarked numbers belong to inactive results. Active and inactive are the calls of the source. The call rests on the fitted dose curve; in most records, active means well fitted cell-killing curve with a large enough effect; inconclusive means small, poorly fitted or top-dose-only effect, or effect the other way; inactive means no such curve, though single readings can be large or run the other way.

Experiment: Quantitative High-Throughput drug screen in 47 multiple myeloma cell lines against the NCATS MIPE library collection: ARP1_JJKsccF8 cell viability assay (AID 1918928; further: nearly all actives have a fitted effect of over 40% in size)
Conditions: ARP1 myeloma cells viability, CellTiter-Glo ATP, 48 h; series mostly up to 45.8 µM; viability: at the top concentration
Procedure, shortened: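 CellTiter-Glo luminescence after 48 h exposure gives viability, scaled between DMSO-only (100%) and media-only (0%) controls. Library compounds are pinned onto 500 myeloma cells per well, incubated at 37C with 5% CO2.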
Potency means the concentration at half of the fitted maximal effect.

Compound	viability	Potency
CC(C)(O)CC[C@@H](O)[C@](C)(O)[C@H]1CC[C@@]2(O)C3=CC(=O)[C@@H]4C[C@@H](O)[C@@H](O)C[C@]4(C)[C@@H]3CC[C@]12C	115%	–
CCCCCCCCCCCC(CC1OC(=O)C1CCCCCC)OC(=O)C(CC(C)C)NC=O (stereo not drawn)	78.9%	–
Cc1noc(-c2ccc(CSCCC(=O)O)cc2)c1NC(=O)OC(C)c1ccccc1Cl (stereo not drawn)	107%	–
CN1C(C(=O)Nc2ccccn2)=C(O)c2sc(Cl)cc2S1(=O)=O	–	2.64 µM (active)
COc1cc(C[C@@H](CO)[C@H](CO)Cc2ccc(O)c(OC)c2)ccc1O	123%	–
CC(N[C@H]1CCCC[C@H]1NC(=O)c1ccc(Cl)cc1)c1cccc2ccccc12 (stereo partly drawn)	67.1%	–
O=c1[nH]c(=O)n([C@H]2C[C@@H](O)[C@@H](CO)O2)cc1C=CBr	106%	–
CC1(C)[C@H](O[C@H]2O[C@H](C(=O)O)[C@@H](O)[C@H](O)[C@H]2O[C@@H]2O[C@H](C(=O)O)[C@@H](O)[C@H](O)[C@H]2O)CC[C@@]2(C)[C@H]1CC[C@]1(C)[C@H]2C(=O)C=C2[C@H]3C[C@@](C)(C(=O)O)CC[C@]3(C)CC[C@]21C	110%	–
C=C1CCC2[C@](C)(CO)C(O)CC[C@]2(C)C1CC=C1C(=O)OCC1O (stereo partly drawn)	113% [at 92.2 µM]	–
COc1ccc(C=Cc2cc(OC)c(OC)c(OC)c2)cc1NC(=O)[C@H](N)CO	–	0.0053 µM (active)
Cn1cc(C=CC(=O)c2cccc(F)c2)cc1C=CC(=O)NO	–	16.6 µM (active)
CC(Oc1ccc(O)cc1)(P(=O)(O)O)P(=O)(O)O	80.9%	–
COc1ccc(S(=O)(=O)Nc2cc(-c3c(O)ccc4ccccc34)c(O)c3ccccc23)cc1	–	11.8 µM (active)
C#CCC(Cc1cnc2nc(N)nc(N)c2n1)c1ccc(C(=O)N[C@@H](CCC(=O)O)C(=O)O)cc1 (stereo partly drawn)	–	0.0469 µM (active)
COC(=O)[C@@H]1[C@H]2C[C@@H]3c4[nH]c5ccccc5c4CCN3C[C@@H]2CC[C@@H]1O	109%	–
CCN1CCN(C(=O)N[C@H](C(=O)N[C@@H]2C(=O)N3C(C(=O)O)=C(CSc4nnnn4C)CS[C@@H]23)c2ccc(O)cc2)C(=O)C1=O	112% [at 15.3 µM]	–
NC(=O)c1cccc(-c2cccc(OC(=O)NC3CCCCC3)c2)c1	114%	–
CCCCCCCCCCCCCCCC(=O)OC[C@@H](NC(=O)C(Cl)Cl)[C@H](O)c1ccc([N+](=O)[O-])cc1	80.1%	–
COc1cc(C(=O)NC2CCN(C)CC2)ccc1Nc1ncc2c(n1)N(C1CCCC1)CCC(=O)N2C(C)C	–	29.6 µM (active)
C#C[C@]1(O)CC[C@@H]2[C@@H]3CCC4=CC(=O)CC[C@@H]4[C@H]3CC[C@@]21CC	104%	–
c1coc(CNc2ncnc3nc[nH]c23)c1	109%	–
CC(C)NC[C@@H](C(=O)N1CCN(c2ncnc3c2[C@H](C)C[C@H]3O)CC1)c1ccc(Cl)cc1	–	2.09 µM (active)

Experiment: Quantitative High-Throughput drug screen in 47 multiple myeloma cell lines against the NCATS MIPE library collection: ARD_JJKsccE7 cell viability assay (AID 1918929)
Conditions: ARD myeloma cell line viability, CellTiter-Glo, 48 h; series mostly up to 45.8 µM; viability: at the top concentration
Procedure, shortened: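 We plated 500 myeloma cells per well, pinned in MIPE 4.0 compounds, and incubated for 48 hours at 37C. ATP was then quantified with CellTiter-Glo, with DMSO and media-only wells defining 100% and 0%.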

Compound	viability	Potency
CC(Cc1ccc(O)c(O)c1)(NN)C(=O)O (stereo not drawn)	129%	–
CC(C)(O)CC[C@@H](O)[C@](C)(O)[C@H]1CC[C@@]2(O)C3=CC(=O)[C@@H]4C[C@@H](O)[C@@H](O)C[C@]4(C)[C@@H]3CC[C@]12C	98%	–
CCCCCCCCCCCC(CC1OC(=O)C1CCCCCC)OC(=O)C(CC(C)C)NC=O (stereo not drawn)	119%	–
Cc1noc(-c2ccc(CSCCC(=O)O)cc2)c1NC(=O)OC(C)c1ccccc1Cl (stereo not drawn)	71.7%	–
CN1C(C(=O)Nc2ccccn2)=C(O)c2sc(Cl)cc2S1(=O)=O	138%	–
COc1cc(C[C@@H](CO)[C@H](CO)Cc2ccc(O)c(OC)c2)ccc1O	–	9.35 µM (active)
CCc1cc(C(C)=NOCc2ccc(C3CCCCC3)c(C(F)(F)F)c2)ccc1CN1CC(C(=O)O)C1	–	4.69 µM (active)
C=C1CCC2[C@](C)(CO)C(O)CC[C@]2(C)C1CC=C1C(=O)OCC1O (stereo partly drawn)	138% [at 92.2 µM]	–
COc1ccc(C=Cc2cc(OC)c(OC)c(OC)c2)cc1NC(=O)[C@H](N)CO	–	0.0118 µM (active)
Cn1cc(C=CC(=O)c2cccc(F)c2)cc1C=CC(=O)NO	–	16.6 µM (active)
COc1ccc(S(=O)(=O)Nc2cc(-c3c(O)ccc4ccccc34)c(O)c3ccccc23)cc1	–	5.26 µM (active)
COc1ccc(Nc2nccc(NCCO)n2)cc1	91.2%	–
Cc1[nH]c(C=C2C(=O)Nc3ccccc32)c(C)c1CCC(=O)O	–	20.9 µM (active)
Cc1cn([C@@H]2O[C@H](CO)[C@@H](O)[C@H]2F)c(=O)[nH]c1=O	91%	–
CC(=O)NC(CS)C(=O)O (stereo not drawn)	123%	–
COC(=O)C=CC(=O)OC	–	1.18 µM (active)
COC(=O)[C@@H]1[C@H]2C[C@@H]3c4[nH]c5ccccc5c4CCN3C[C@@H]2CC[C@@H]1O	123%	–
CCN1CCN(C(=O)N[C@H](C(=O)N[C@@H]2C(=O)N3C(C(=O)O)=C(CSc4nnnn4C)CS[C@@H]23)c2ccc(O)cc2)C(=O)C1=O	136% [at 15.3 µM]	–
NC(=O)c1cccc(-c2cccc(OC(=O)NC3CCCCC3)c2)c1	114%	–
CCCCCCCCCCCCCCCC(=O)OC[C@@H](NC(=O)C(Cl)Cl)[C@H](O)c1ccc([N+](=O)[O-])cc1	124%	–
CC(C=CC=C(C)C=CC1=C(C)CCCC1(C)C)=CC=CC=C(C)C=CC=C(C)C=CC1=C(C)CCCC1(C)C	–	20.9 µM (active)
COc1cc(C(=O)NC2CCN(C)CC2)ccc1Nc1ncc2c(n1)N(C1CCCC1)CCC(=O)N2C(C)C	–	18.7 µM (active)
C=C[C@@H]1CN2CCC1C[C@H]2[C@H](O)c1ccnc2ccc(OC)cc12 (stereo partly drawn)	68%	–
COc1ccc(CCC(=O)c2c(O)cc(O[C@@H]3O[C@H](CO)[C@@H](O)[C@H](O)[C@@H]3O[C@@H]3O[C@@H](C)[C@H](O)[C@@H](O)[C@@H]3O)cc2O)cc1O	108%	–
c1coc(CNc2ncnc3nc[nH]c23)c1	101%	–
N#CC(=C(O)c1ccc(Cl)cc1Cl)c1nc2cc(Cl)ccc2c(=O)[nH]1	112%	–
